# Assay results reported in PubChem BioAssay AID504582 (Broad Institute, 2011).
# Screen size: about 340,000 compounds; about 2,300 (0.68%) were called active. The sample holds actives, similar compounds and a random draw of the others, so the mix is not that of the screen. Values without a mark were called inactive. Cut-off read from the data, not from the text of the source: active = growth rescue above about 28% (passing the limit was not always enough); inconclusive = no clear call, values can overlap the other calls.
# Experiment: rescue of yeast from PfHsp40 toxicity, primary screen, S. cerevisiae, ATP luminescence (AID 504582);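 note: yeast W303a lacking pdr1 and pdr3 grown in galactose medium; growth measured after three days at 30 °C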
# Conditions: S. cerevisiae expressing PfHsp40, growth rescue, at 12.5 µM, active compounds read high
row,SMILES,growth rescue
1,Cc1csc(NC(=S)Nc2cccc(Cl)c2)n1,118% (active)
2,Oc1ccc2ccccc2c1N=Nc1nccs1,118% (active)
3,CCOc1ccc(NC(=O)N2CC=C(n3c(=O)[nH]c4ccccc43)CC2)cc1,-0.78%
4,Nc1cccnc1Sc1ccccc1,-0.346%
5,COc1ccc(C(=O)C2CCCN(C(=O)c3cc4nc(C)cc(C)n4n3)C2)cc1F (stereo unspecified),-1.21%
6,CC(=O)Oc1ccc(C)cc1N1C(=O)c2ccc(C(=O)O)cc2C1=O,103% (active)
7,CN(C)CCOC(=O)C(c1ccccc1)C1(O)CCCC1 (stereo unspecified),0.536%
8,CSCc1cc(N2CCOCC2)nc(SCc2ccc(Cl)cc2Cl)n1,21.9%
9,O=C(O)c1c(NC(=O)N2CCCC2)sc2c1CCCC2,232% (active)
10,Cc1ccc2c(c1)N(CC(=O)NCCCN1CCCCC1)C(=O)c1cccnc1O2,-0.596%
11,COc1ccc(OC(C)C(=O)Nc2cccnc2)cc1 (stereo unspecified),-0.665%
12,COC(=O)c1sc(N)c(C(=O)OC)c1COC(=O)CNS(=O)(=O)c1ccc(C)cc1,0.164%
13,CC(Oc1cccc(NC(=O)c2cccs2)c1)C(=O)c1ccccc1 (stereo unspecified),3.27%
14,O=C(N[C@@H](Cc1c[nH]c2ccccc12)C(=O)O)OCC1c2ccccc2-c2ccccc21,-1.08%
15,CN(C(=O)c1ccc(NC(=O)Cc2cccc(NC(=O)C3CCN(C(=O)c4ccccc4)CC3)c2)cc1)C1CC1,-0.0305%
16,COC(=O)CN1C(=O)[C@H]2[C@@H](C3CC3)N3C(=O)CN(Cc4ccc(-c5ccccc5)cc4)C(=O)[C@@]3(Cc3ccccc3)[C@H]2C1=O,-1.17%
17,Cc1ccc(NC(=O)NC(=O)N(C2CCCCC2)S(=O)(=O)c2ccccc2)cc1,-1.71%
18,CSCc1cc(N(C)C)nc(SCc2ccc(Cl)cc2Cl)n1,119% (active)
19,COc1ccc(N2C(=O)/C(=C\c3ccco3)N=C2SCC(N)=O)cc1Cl,-0.407%
20,CCc1ccccc1NC(=O)CSc1nnc(-c2ccncc2)o1,-0.233%
21,COCCN1C(=O)C(=O)/C(=C(/O)c2ccc(S(=O)(=O)N3CCOCC3)cc2)C1c1ccc(O)c(OC)c1 (stereo unspecified),-0.794%
22,COc1ccc(CNC(=O)COC(=O)c2sccc2C)cc1OC,-0.071%
23,O=C(N/N=C\c1ccc(Br)cc1)c1ccc(Cn2cccn2)o1,0.111%
24,Cc1ccccc1Nc1c([N+](=O)[O-])ccc2nonc12,-0.179%
25,COc1cccc(Oc2ccc(N)cc2)c1,1.74%
26,O=C(Nc1sc2c(c1C(=O)O)CCC2)c1ccccc1F,0.175%
